# Experimental data as given in PubChem BioAssay.
# The list shows a part of the results. Activity calls are given as the source filed them.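 Rule for the calls, unless noted: active = under 65% GFP response relative to DMSO; inconclusive = yeast strain with under 70 measured events; inactive = the rest.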
# Legend:
# [1] = reduced mouse 2C T cell binding to pMHC/ICAM-1 vesicles – MLPCN validation set, flow cytometry, LFA-1/ICAM-1 modulator project, pilot screen (AID 2523;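 active = response below a set limit, under 55% cells CD8-positive and vesicle-bound, and CD8 cells' 90th-percentile brightness under 279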;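 for vesicle binding response: mean PE anti-B7-1 fluorescence of CD8+ cells relative to row control; 100% = QL9-loaded vesicles with DMSO vehicle in the same plate row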); conditions: 2C mouse CD8+ T cells, at 7 µM, stronger effect = lower value; double positive events: measured here: CD8+/vesicle+ event percentage
# [2] = target: Integrin beta-1 (Homo sapiens) + Integrin alpha-4 (Homo sapiens) (UniProt P13612+P05556); test: alpha4beta1 integrin LIBS antibody binding reduction – U937 cells, HUTS-21 mAb, flow cytometry, validation set, VLA-4 allosteric modulator project, pilot screen (AID 2674;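 active = inhibition above 50%, about 3 SD of the validation set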;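 note: antibody binding induced by the VLA-4 ligand LDV present at three times its Kd; 0% = LDV ligand with antibody and no compound and 100% = antibody without LDV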); conditions: HUTS-21 LIBS mAb binding, at 6.7 µM, stronger effect = higher value, binding induced by LDV ligand
# Integrin beta-1 (Homo sapiens) + Integrin alpha-4 (Homo sapiens), sequence (P05556 whole entry, looked up): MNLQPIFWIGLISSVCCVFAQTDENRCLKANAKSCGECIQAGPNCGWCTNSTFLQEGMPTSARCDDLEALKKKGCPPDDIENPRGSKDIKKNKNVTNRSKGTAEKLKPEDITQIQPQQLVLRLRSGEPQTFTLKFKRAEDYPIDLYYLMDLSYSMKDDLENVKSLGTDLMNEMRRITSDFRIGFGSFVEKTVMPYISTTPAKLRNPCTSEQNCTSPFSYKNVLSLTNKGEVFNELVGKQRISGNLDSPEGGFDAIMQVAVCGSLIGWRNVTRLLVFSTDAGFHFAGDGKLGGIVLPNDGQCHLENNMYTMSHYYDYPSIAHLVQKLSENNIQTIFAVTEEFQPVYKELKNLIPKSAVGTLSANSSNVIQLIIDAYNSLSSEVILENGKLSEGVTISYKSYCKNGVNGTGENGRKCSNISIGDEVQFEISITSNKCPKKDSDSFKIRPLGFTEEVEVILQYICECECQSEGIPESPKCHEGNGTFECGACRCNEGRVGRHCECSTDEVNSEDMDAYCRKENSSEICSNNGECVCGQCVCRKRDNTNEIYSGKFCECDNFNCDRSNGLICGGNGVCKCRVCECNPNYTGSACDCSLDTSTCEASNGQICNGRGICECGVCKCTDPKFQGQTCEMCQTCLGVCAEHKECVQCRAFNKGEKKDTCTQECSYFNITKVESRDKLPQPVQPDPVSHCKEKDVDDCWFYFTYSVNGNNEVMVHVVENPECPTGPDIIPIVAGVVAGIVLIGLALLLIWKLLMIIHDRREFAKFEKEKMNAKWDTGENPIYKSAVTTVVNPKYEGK
# Integrin beta-1 (Homo sapiens) + Integrin alpha-4 (Homo sapiens), sequence (P13612 whole entry, looked up): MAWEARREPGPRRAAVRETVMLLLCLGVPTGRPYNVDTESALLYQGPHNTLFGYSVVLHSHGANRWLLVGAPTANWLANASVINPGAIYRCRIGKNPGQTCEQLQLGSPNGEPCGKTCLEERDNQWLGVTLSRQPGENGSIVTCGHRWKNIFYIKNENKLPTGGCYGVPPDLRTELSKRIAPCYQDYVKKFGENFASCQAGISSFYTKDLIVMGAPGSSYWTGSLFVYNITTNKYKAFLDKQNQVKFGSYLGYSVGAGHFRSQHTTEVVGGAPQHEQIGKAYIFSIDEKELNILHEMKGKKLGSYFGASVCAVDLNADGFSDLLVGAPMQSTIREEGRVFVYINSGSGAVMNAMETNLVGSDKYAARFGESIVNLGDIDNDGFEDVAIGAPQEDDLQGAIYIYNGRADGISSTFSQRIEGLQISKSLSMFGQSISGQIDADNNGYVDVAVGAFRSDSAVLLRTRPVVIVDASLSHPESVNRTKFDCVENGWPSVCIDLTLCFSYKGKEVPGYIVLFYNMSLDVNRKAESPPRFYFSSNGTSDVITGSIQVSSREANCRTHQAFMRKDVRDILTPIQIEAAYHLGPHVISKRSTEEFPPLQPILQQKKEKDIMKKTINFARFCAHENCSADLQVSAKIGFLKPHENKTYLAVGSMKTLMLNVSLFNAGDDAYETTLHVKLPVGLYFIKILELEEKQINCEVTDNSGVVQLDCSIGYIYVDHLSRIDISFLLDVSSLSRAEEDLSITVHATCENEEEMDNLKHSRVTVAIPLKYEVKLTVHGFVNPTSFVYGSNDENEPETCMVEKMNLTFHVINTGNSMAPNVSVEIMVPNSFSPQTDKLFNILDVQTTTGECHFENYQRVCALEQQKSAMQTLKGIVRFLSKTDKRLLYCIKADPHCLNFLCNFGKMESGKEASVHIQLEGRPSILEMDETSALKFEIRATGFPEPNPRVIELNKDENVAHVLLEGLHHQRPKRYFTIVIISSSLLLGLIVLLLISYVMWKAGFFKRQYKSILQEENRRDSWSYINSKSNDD
# [3] = target: Beta-adrenergic receptor kinase 1 (Homo sapiens) (UniProt P25098); test: GRK2 binders displacing RNA aptamer, biochemical, validation, human GRK2, bead flow cytometry (AID 488806;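 active = aptamer binding inhibition above 30%, about 3 SD of noise from non-fluorescent compounds; inactive = inhibition at or below 30%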); conditions: bead-bound GRK2, FAM-aptamer displacement, at 10 µM, stronger effect = higher value
# Beta-adrenergic receptor kinase 1 (Homo sapiens), sequence (P25098 whole entry, looked up): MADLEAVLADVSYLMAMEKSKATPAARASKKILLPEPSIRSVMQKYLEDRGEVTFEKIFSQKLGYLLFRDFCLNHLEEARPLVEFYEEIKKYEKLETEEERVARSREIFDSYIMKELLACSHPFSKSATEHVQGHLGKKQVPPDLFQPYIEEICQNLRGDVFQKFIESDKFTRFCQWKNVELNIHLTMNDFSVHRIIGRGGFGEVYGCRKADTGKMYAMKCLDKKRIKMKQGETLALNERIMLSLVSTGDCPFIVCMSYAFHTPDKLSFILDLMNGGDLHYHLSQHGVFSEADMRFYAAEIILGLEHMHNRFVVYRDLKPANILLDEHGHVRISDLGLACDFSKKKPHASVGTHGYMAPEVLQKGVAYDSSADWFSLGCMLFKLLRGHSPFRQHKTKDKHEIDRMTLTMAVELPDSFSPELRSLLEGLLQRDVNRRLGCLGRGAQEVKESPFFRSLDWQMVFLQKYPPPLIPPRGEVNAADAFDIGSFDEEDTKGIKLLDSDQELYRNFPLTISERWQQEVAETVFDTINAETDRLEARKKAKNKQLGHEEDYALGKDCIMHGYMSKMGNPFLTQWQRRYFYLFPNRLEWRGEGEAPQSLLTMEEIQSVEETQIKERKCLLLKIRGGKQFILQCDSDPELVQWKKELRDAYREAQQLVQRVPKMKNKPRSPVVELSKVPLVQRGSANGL
# [4] = target: Beta-2 adrenergic receptor (Homo sapiens) (UniProt P07550); test: agonist-induced loss of surface beta2AR – cell-based, FAP fluorogen, flow cytometry, validation set, pilot screen (AID 504459;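 active = percent response above 42, roughly 3 SD of non-fluorescent test compounds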;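 note: agonist-driven loss of surface beta2AR via internalization measured by FAP dye flow cytometry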); conditions: Am2.2-beta2AR cells, at 10 µM, stronger effect = higher value
# Beta-2 adrenergic receptor (Homo sapiens), sequence (P07550 whole entry, looked up): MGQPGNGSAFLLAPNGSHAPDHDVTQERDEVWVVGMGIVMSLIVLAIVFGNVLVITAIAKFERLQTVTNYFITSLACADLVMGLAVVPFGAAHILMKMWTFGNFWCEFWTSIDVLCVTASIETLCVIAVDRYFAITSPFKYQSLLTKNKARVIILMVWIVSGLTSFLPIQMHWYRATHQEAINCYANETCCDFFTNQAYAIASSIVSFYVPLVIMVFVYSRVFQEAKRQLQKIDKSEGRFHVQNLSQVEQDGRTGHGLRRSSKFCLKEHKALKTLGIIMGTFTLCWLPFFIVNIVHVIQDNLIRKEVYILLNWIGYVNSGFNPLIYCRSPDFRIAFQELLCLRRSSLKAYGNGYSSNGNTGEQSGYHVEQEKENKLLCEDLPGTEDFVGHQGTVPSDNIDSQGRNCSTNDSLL
# [5] = target: AP-2 complex subunit beta (Homo sapiens) (UniProt P63010); test: beta-arrestin/AP2 interaction blockers – biochemical, validation set, GST-AP2 beads, flow cytometry, pilot screen (AID 504541;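 active = inhibition above 54%, about 3 SD of non-fluorescent compounds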;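 note: AP2 carries R879A mutation and is captured from E. coli lysate; bead-bound FITC arrestin peptide fluorescence measuring arrestin peptide binding to AP2; 0% = DMSO wells and 100% = excess unlabeled arrestin peptide control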); conditions: FITC arrestin peptide, at 10 µM, stronger effect = higher value, AP2 beta2 appendage fragment, R879A mutant
# AP-2 complex subunit beta (Homo sapiens), sequence (P63010 whole entry, looked up, the tested form may be a part, one chain of several): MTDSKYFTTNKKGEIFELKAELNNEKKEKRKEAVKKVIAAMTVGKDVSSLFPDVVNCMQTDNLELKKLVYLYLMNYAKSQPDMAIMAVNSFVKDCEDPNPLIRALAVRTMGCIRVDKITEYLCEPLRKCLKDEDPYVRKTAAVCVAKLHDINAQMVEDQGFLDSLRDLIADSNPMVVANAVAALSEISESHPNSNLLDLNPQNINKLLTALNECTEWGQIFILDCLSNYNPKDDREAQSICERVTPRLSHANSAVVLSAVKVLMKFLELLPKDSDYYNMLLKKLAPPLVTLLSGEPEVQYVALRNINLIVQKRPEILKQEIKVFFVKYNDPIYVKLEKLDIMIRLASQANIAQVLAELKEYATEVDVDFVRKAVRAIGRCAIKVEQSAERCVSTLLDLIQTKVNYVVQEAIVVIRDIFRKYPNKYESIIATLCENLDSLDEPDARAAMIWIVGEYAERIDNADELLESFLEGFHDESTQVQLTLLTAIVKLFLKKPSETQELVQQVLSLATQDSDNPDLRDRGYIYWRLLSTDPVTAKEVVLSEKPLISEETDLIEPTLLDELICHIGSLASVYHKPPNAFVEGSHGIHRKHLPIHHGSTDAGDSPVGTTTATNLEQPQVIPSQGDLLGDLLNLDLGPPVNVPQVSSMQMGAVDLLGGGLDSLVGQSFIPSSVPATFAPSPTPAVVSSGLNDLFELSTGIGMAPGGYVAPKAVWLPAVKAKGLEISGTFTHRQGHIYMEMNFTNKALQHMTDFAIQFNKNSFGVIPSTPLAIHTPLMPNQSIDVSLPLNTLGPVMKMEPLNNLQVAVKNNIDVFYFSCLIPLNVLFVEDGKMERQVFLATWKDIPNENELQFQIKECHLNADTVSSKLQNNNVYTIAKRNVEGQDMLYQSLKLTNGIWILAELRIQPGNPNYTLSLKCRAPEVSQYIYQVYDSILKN
# [6] = cytosolic pH regulators acting via V-ATPase – S. cerevisiae, pHLuorin, HTS validation (AID 504600; in the data active = response above about 15%;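 note: plate controls were DMSO for no effect and reference compound for full effect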); conditions: V-ATPase proton transport, at 10 µM, stronger effect = higher value
# [7] = system: anti-desmoglein-3 scFv antibody binding to human DSG3; test: blockers of pathogenic pemphigus antibody–desmoglein-3 binding – biochemical, validation compound set, bead-based, flow cytometry, pilot screen (AID 588368;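 active = binding below the plate cutoff, the plate median minus 3 SD, with a reading above zero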;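 note: signal is the median channel fluorescence of bead-bound GFP antibody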); conditions: Protein G beads, DSG3-Fc, scFv-GFP binding, at 10 µM, stronger effect = lower value
# [8] = Nile Red efflux blockade in pump-expressing yeast – validation compound set, multiplex, phenotypic, pilot screen (AID 588506;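 active = efflux inhibition above 0.42, the validation set average plus 4 SD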;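 note: Nile Red retained in cells so higher fluorescence means more efflux inhibition; 0 = negative control wells and 1 = enniatin B 25 µM full block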); conditions: S. cerevisiae pump-expressing triplex, Nile Red efflux flow cytometry; at 10 µM; stronger effect = higher value; the pumps come from Candida albicans
# [9] = target: ATP-binding cassette sub-family B member 6 (Homo sapiens) (UniProt Q9NP58); test: blockers of ABCB6-driven porphyrin uptake – K562-ABCB6 cells, flow cytometry, validation set, pilot screen (AID 588550;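 active = inhibition above the screen-wide mean plus 3 SD, about 51%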;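 note: 0% = DMSO wells and 100% = benzethonium chloride 70 µM positive control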); conditions: K562-ABCB6 porphyrin accumulation, 1 h, at 10 µM, stronger effect = higher value
# ATP-binding cassette sub-family B member 6 (Homo sapiens), sequence (Q9NP58 whole entry, looked up): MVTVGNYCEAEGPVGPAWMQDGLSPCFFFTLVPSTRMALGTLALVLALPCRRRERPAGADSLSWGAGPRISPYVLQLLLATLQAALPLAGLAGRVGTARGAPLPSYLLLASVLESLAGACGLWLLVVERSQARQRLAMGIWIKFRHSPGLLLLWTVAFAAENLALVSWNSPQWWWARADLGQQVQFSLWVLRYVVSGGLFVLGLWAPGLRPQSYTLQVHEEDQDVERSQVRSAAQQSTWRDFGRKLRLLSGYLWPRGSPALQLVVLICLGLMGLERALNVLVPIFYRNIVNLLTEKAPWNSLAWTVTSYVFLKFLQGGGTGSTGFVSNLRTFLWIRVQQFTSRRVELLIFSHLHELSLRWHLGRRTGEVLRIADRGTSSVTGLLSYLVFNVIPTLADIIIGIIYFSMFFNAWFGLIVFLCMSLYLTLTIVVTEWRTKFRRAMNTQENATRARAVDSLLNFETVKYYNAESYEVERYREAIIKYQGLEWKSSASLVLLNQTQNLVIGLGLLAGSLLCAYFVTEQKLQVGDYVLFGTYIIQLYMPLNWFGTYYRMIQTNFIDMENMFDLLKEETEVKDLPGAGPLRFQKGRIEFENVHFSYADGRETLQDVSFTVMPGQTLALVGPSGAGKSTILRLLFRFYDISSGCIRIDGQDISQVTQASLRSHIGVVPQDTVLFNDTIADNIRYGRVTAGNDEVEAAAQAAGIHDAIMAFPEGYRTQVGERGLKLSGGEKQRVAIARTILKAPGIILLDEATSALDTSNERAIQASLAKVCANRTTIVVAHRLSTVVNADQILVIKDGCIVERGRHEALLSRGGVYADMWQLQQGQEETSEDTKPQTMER
# [10] = AML differentiation inducers, ER-HoxA9 marrow cells – cell-based, GFP/MAC1 double positive, flow cytometry, validation set, primary screen (AID 588685;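 active = differentiation response of at least 50%, scaled between solvent and reference control, from cells with both markers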;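 note: compound exposure lasts four days before antibody staining and flow analysis; 0% = DMSO wells and 100% = 5 µM fulvestrant positive control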); conditions: stronger effect = higher value, normalized: vehicle 0, fulvestrant 100
# [11] = yeast TOR reporter LAP4-GFP level changes – cell-based, second cherry pick, flow cytometry, confirmation (AID 2621;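 active = GFP signal as percent of the solvent control above about 150%, meaning raised reporter expression, limit read from the data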;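 note: ratio of well median GFP fluorescence to plate DMSO mean so 100% = DMSO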); conditions: S. cerevisiae LAP4-GFP strain, 3 h, at 10 µM, stronger effect = higher value
# [12] = TOR pathway reporter MEP2-GFP, hit retest – S. cerevisiae, flow cytometry GFP, second cherry picks, confirmation (AID 2622;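 active = GFP signal above 150% of the solvent control wells, that is a rise of more than half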;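 note: median channel GFP fluorescence of all gated yeast cells per well; ratio of median GFP to plate DMSO average so 100% = DMSO level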); conditions: S. cerevisiae MEP2-GFP strain, 3 h, at 10 µM, stronger effect = higher value
# [13] = retest of hits on RPL19A-GFP strain – cell-based, S. cerevisiae, flow cytometry, second cherry pick, confirmation (AID 2623); conditions: 3 h, at 10 µM, stronger effect = lower value, 100% means same as DMSO wells;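 note: median GFP channel fluorescence per well over the all cells gate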
# [14] = yeast TOR pathway CIT2-GFP reporter modulation – flow cytometry, second cherry pick, single plex, confirmation (AID 2624;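 active = GFP response vs DMSO above about 150%, limit read from the data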;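 note: median green fluorescence per well over all gated yeast cells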); conditions: S. cerevisiae CIT2-GFP strain, 3 h, at 10 µM, stronger effect = higher value, DMSO control wells read 100%
# [15] = yeast AGP1-GFP fluorescence change, single-dose confirmation – cell-based, flow cytometry, S. cerevisiae, cherry pick set 2 (AID 2643;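 active = over 150 percent of DMSO response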;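 note: median GFP channel fluorescence over all cells without mother daughter split; sample median GFP divided by mean DMSO control so 100% equals DMSO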); conditions: S. cerevisiae AGP1-GFP strain, 3 h, at 10 µM, stronger effect = higher value
# [16] = calorie-restriction mimetic ROS inhibitors, yeast – validation compound set, pilot screen (AID 2706;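 active = superoxide response below 65% of plate, a cut near 3 SD across the whole screen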;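 note: yeast exposed to compound for one week at 30 degrees C before staining; 100% = mean of all compound wells on the same plate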); conditions: S. cerevisiae aging, superoxide DHE fluorescence; at 10 µM, stronger effect = lower value
# [17] = green-channel fluorescence artefact in S. cerevisiae – s288c strain, artefact control for yeast TOR pathway GFP screen, dose response (AID 2757;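 active = fluorescence span over the dose series, or activity score, above about 33, limit read from the data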;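 note: thousands of bead-calibrated equivalent soluble fluorophore molecules from median cell fluorescence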); conditions: 520 nm autofluorescence, flow cytometry, 3 h, at 33 µM, stronger effect = higher value, zero means same as solvent-only cells
compound,measurement,setting,value
O=C(NCCN1CCCCC1)c1c(O)c2ccccc2[nH]c1=O,double positive events,[1],61.8%
same,vesicle binding response,[1],38% (inactive)
same,inhibition,[2],-6.68% (inactive)
same,aptamer binding inhibition,[3],-4% (inactive)
same,response,[4],0.73% (inactive)
same,inhibition,[5],5.65% (inactive)
same,response,[6],3.25% (inactive)
same,binding (% of control),[7],109% (inactive)
same,efflux inhibition (fraction of control),[8],0.49 (active)
same,inhibition,[9],-4% (inactive)
same,differentiation response,[10],21.8% (inactive)
CN1CCc2cccc3c2[C@H]1Cc1ccc(O)c(O)c1-3,double positive events,[1],61%
same,vesicle binding response,[1],187% (inactive)
same,inhibition,[2],-17.1% (inactive)
same,aptamer binding inhibition,[3],4% (inactive)
same,response,[4],6.81% (inactive)
same,inhibition,[5],3.9% (inactive)
same,response,[6],2.95% (inactive)
same,binding (% of control),[7],94.3% (inactive)
same,efflux inhibition (fraction of control),[8],0.08 (inactive)
same,inhibition,[9],-1% (inactive)
same,differentiation response,[10],20.8% (inactive)
CC(C)[C@@H]1COC(c2cccc(C3=N[C@H](C(C)C)CO3)c2)=N1,GFP response vs DMSO,[11],99% (inactive)
same,GFP response vs DMSO,[12],98.2% (inactive)
same,GFP response vs DMSO,[13],101% (inactive)
same,GFP response vs DMSO,[14],97.2% (inactive)
same,percent response vs DMSO,[15],95.8% (inactive)
CCc1nnc(SCc2cccc(F)c2)nc1CC,GFP response vs DMSO,[11],104% (inactive)
same,GFP response vs DMSO,[12],96.1% (inactive)
same,GFP response vs DMSO,[13],95.5% (inactive)
same,GFP response vs DMSO,[14],89% (inactive)
same,percent response vs DMSO,[15],97.8% (inactive)
CCn1c(SCCC(C)C)nnc1-c1c[nH]c2ccccc12,GFP response vs DMSO,[11],95.2% (inactive)
same,GFP response vs DMSO,[12],96.1% (inactive)
same,GFP response vs DMSO,[13],96.3% (inactive)
same,GFP response vs DMSO,[14],100% (inactive)
same,percent response vs DMSO,[15],96.7% (inactive)
CCOC(=O)c1cnc(SCC(=O)NCc2ccco2)nc1N,GFP response vs DMSO,[11],99.2% (inactive)
same,GFP response vs DMSO,[12],97.8% (inactive)
same,GFP response vs DMSO,[13],96.8% (inactive)
same,GFP response vs DMSO,[14],111% (inactive)
same,percent response vs DMSO,[15],95.9% (inactive)
COc1ccc(-c2nc(CS(=O)(=O)CC(=O)NCc3cccc(Br)c3)c(C)o2)cc1,GFP response vs DMSO,[11],109% (inactive)
same,GFP response vs DMSO,[12],119% (inactive)
same,GFP response vs DMSO,[13],101% (inactive)
same,GFP response vs DMSO,[14],113% (inactive)
same,percent response vs DMSO,[15],99.3% (inactive)
C(=C\c1ccccc1)/CN1CCN(C(c2ccccc2)c2ccccc2)CC1,double positive events,[1],66.7%
same,inhibition,[2],-1.3% (inactive)
same,superoxide response (% of plate),[16],86.5% (inactive)
same,aptamer binding inhibition,[3],0% (inactive)
same,response,[4],11.4% (inactive)
same,inhibition,[5],0.96% (inactive)
same,response,[6],0.39% (inactive)
same,binding (% of control),[7],120% (inactive)
same,efflux inhibition (fraction of control),[8],-0.24 (inactive)
same,inhibition,[9],16% (inactive)
same,differentiation response,[10],1.64% (inactive)
CCCn1nc(C(=O)NNC(=O)CCOc2ccccc2OCC)c2ccccc2c1=O,GFP response vs DMSO,[11],102% (inactive)
same,GFP response vs DMSO,[12],97.8% (inactive)
same,GFP response vs DMSO,[13],102% (inactive)
same,GFP response vs DMSO,[14],121% (inactive)
same,percent response vs DMSO,[15],99% (inactive)
COC(=O)c1cc(-c2ccc(OC)c(OC)c2)on1,double positive events,[1],64.8%
same,vesicle binding response,[1],155% (inactive)
same,inhibition,[2],-0.45% (inactive)
same,aptamer binding inhibition,[3],-1% (inactive)
same,response,[4],17.4% (inactive)
same,inhibition,[5],35.3% (inactive)
same,response,[6],-27.6% (inactive)
same,binding (% of control),[7],107% (inactive)
same,efflux inhibition (fraction of control),[8],0.61 (active)
same,inhibition,[9],0% (inactive)
same,differentiation response,[10],31.5% (inactive)
CS(=O)(=O)Oc1ccc2c(c1)O/C(=C\C=C\c1ccccc1)C2=O,double positive events,[1],64.8%
same,vesicle binding response,[1],247% (inactive)
same,inhibition,[2],-40.9% (inactive)
same,aptamer binding inhibition,[3],4% (inactive)
same,response,[4],26.6% (inactive)
same,inhibition,[5],27.4% (inactive)
same,response,[6],-12.2% (inactive)
same,binding (% of control),[7],88.2% (inactive)
same,efflux inhibition (fraction of control),[8],-0.14 (inactive)
same,inhibition,[9],-22% (inactive)
same,differentiation response,[10],30.5% (inactive)
Cc1[nH]c2ccccc2c1C(=O)CN1CCCC1,double positive events,[1],61.6%
same,vesicle binding response,[1],26% (inactive)
same,inhibition,[2],-4.6% (inactive)
same,aptamer binding inhibition,[3],-4% (inactive)
same,response,[4],7.28% (inactive)
same,inhibition,[5],4.83% (inactive)
same,response,[6],-0.48% (inactive)
same,binding (% of control),[7],110% (inactive)
same,efflux inhibition (fraction of control),[8],0.24 (inactive)
same,inhibition,[9],48% (inactive)
same,differentiation response,[10],28.6% (inactive)
O=C(NC(=S)NC1CCS(=O)(=O)C1)c1cccc([N+](=O)[O-])c1 (configuration not stated),GFP response vs DMSO,[11],101% (inactive)
same,GFP response vs DMSO,[12],105% (inactive)
same,GFP response vs DMSO,[13],101% (inactive)
same,GFP response vs DMSO,[14],105% (inactive)
same,percent response vs DMSO,[15],106% (inactive)
CCC(=C/c1sc2ccc3ccccc3c2[n+]1C)/C=C1\Sc2ccc3ccccc3c2N1C,GFP response vs DMSO,[11],2930% (active)
same,GFP response vs DMSO,[12],285% (active)
same,GFP response vs DMSO,[13],451% (inactive)
same,GFP response vs DMSO,[14],303% (active)
same,percent response vs DMSO,[15],98.8% (inactive)
CC(Oc1ccc2ccccc2c1)C(=O)NNC(=S)NC(=O)c1ccco1 (configuration not stated),GFP response vs DMSO,[11],312% (active)
same,GFP response vs DMSO,[12],175% (active)
same,GFP response vs DMSO,[13],101% (inactive)
same,GFP response vs DMSO,[14],187% (active)
same,percent response vs DMSO,[15],112% (inactive)
same,fluorescence change (kMESF span),[17],2.02 (inactive)
CC1=C/C(=N\OS(=O)(=O)c2ccccc2)C=CC1=O,GFP response vs DMSO,[11],126% (inactive)
same,GFP response vs DMSO,[12],145% (inactive)
same,GFP response vs DMSO,[13],103% (inactive)
same,GFP response vs DMSO,[14],109% (inactive)
same,percent response vs DMSO,[15],101% (inactive)
COc1ccc2cc(-c3nc4ccccc4n3C)c(=O)oc2c1,double positive events,[1],65.4%
same,vesicle binding response,[1],147% (inactive)
same,inhibition,[2],-9.79% (inactive)
same,aptamer binding inhibition,[3],1% (inactive)
same,response,[4],-16.5% (inactive)
same,response,[6],-29.1% (inactive)
same,binding (% of control),[7],95.5% (inactive)
same,efflux inhibition (fraction of control),[8],-0.2 (inactive)
same,inhibition,[9],7% (inactive)
same,differentiation response,[10],17.8% (inactive)
CC(C)NC[C@@H](O)c1ccc(O)c(O)c1,double positive events,[1],58%
same,vesicle binding response,[1],125% (inactive)
same,inhibition,[2],-27.9% (inactive)
same,superoxide response (% of plate),[16],97.4% (inactive)
same,inhibition,[5],0.64% (inactive)
same,response,[6],11.9% (inactive)
same,binding (% of control),[7],97.3% (inactive)
same,efflux inhibition (fraction of control),[8],0 (inactive)
same,inhibition,[9],2% (inactive)
same,differentiation response,[10],-7.5% (inactive)
